Screening data: PubChem, National Center for Advancing Translational Sciences (NCATS)
Pf growth 48h: P. falciparum growth inhibition at 48 hours (one generation); hit rate 5.9% among 310,000; Potency, µM (series often up to 28.7 µM), for inactives: top-dose activity change, negative = inhibition, hits mostly inhibitors; P. falciparum luciferase growth in erythrocytes, 48 h; active = well fitted inhibition curve with a large enough effect; inconclusive = small, poorly fitted or top-dose-only effect, or another doubt; inactive = no such curve, though single readings can be large or run the other way; also: potency is read from the fitted curve at half-maximal effect; % is scaled to controls: 0 for no effect and ±100 for the full control effect
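Erythrocytes infected with P. falciparum carrying an integrated firefly luciferase reporter (2% hematocrit, 0.1% parasitemia final) were exposed to compounds in RPMI 1640 with 0.5% Albumax at 37 C, 5% CO2. Growth inhibition was scored as reduced luminescence.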
NS1 inh: inhibitors of influenza NS1 protein function; Potency, µM (doses to about 46.1 µM), inactives show at the highest dose activity, positive = more growth; hit rate 0.4% among 270,000; AID 2326; also: potency is read from the fitted curve at half-maximal effect; actives are rising curves; nearly all actives have a fitted effect of over 50% in size
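A cell-based growth assay was used: compounds that relieve NS1-induced slow growth of budding yeast raise OD600. Assay medium was yeast nitrogen base with ammonium sulphate and -URA supplement, pH 6.0, with 2% galactose.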
Cycloheximide cs: affects cycloheximide protein synthesis inhibition readout, counter-screen | cell reporter, cycloheximide protein synthesis inhibition counterscreen | max response, % | hit rate 12% among 300,000; in the data active = max response mostly above about 13%, no sharp cut-off; inactive = mostly below about 14%; also: read at 38.3 µM for the half of the compounds with a filed dose; 0% is about no effect
Pf growth 96h: inhibits malaria parasite growth, 96 h; hit rate 6.9% among 320,000; AID 504834; P. falciparum luciferase reporter growth, 96 h; Potency, µM (top dose mostly 28.7 µM), for the others: top-dose activity change, negative = inhibition, usual class: inhibitors; active = well fitted inhibition curve with a large enough effect; inconclusive = small, poorly fitted or top-dose-only effect, or another doubt; inactive = no such curve, though single readings can be large or run the other way; also: potency is read from the fitted curve at half-maximal effect; % is scaled to controls: 0 for no effect and ±100 for the full control effect
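Cell-based qHTS: luciferase-tagged P. falciparum in erythrocytes (2% hematocrit, 0.05% parasitemia final) incubated with compounds for 96 hours, 37 C, 5% CO2; luciferase detection reagent then added and luminescence measured.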
SARS PLpro yeast: SARS-CoV PLP inhibition in yeast; Potency, µM (top dose mostly 32.9 µM), inactives show top-dose activity, positive = growth rescue, most hits filed as activators; S. cerevisiae expressing SARS-CoV PLpro, growth rescue; hit rate 0.19% among 330,000; also: potency is read from the fitted curve at half-maximal effect; 0% is about no effect; nearly all actives have a fitted effect of over 55% in size
Shiga inhibitor: Shiga toxin inhibition. inhibition, % at 38.7 µM. hit rate 9.2% among 290,000. AID 2315. Vero cells, Shiga toxin protein synthesis inhibition reporter; in the data active = inhibition mostly above about 28%, no sharp cut-off; inactive = mostly below about 43%; also: 0% is about no effect
Numbers without * were called inactive; i = inactive; ? = inconclusive; · = no result shown; [ ] = dose if it differs, or a comment. In the library only some 21% were active in any assay of this set; here they are far more common. Unless noted, calls follow the shape of the full dose curve.

SMILES	Pf growth 48h	NS1 inh	Cycloheximide cs	Pf growth 96h	SARS PLpro yeast	Shiga inhibitor
CC(C)C(C)(C#N)NC(=O)CSc1nnc(-c2ccccc2)o1 (stereo not given)	·	-3.3%	0.8	-14.2%	5.4%	20.2
Cc1ncc(CSc2ccccc2N)c(CO)c1O	·	5.6%	·	·	·	·
Cc1cccc(NC(=O)c2ccc3c(c2)CCN3S(C)(=O)=O)c1C	-2.2%	11.3%	18.1*	322.8%	4.1%	·
CC(C)(C)NC(=O)C(=O)NNC(=O)c1cccc(Br)c1	63.5%	·	17.3*	2.08µM*	-0.8%	47.3*
COc1ccc(C(O)c2cc(OC)ccc2OP(=O)(N(C)C)N(C)C)cc1 (stereo not given)	10.4µM*	-5.0%	-3.1	5.22µM*	8.0%	-3.1
O=C(CCNC(=O)c1ccc(Br)cc1)Nc1nccs1	0.4%	·	18.6*	-0.8%	0.1%	21.9
O=C(OCC(=O)c1ccc[nH]1)c1cncc(Br)c1	0.4%	·	·	-9.4%	0.9%	·
Cc1c(C(=O)O)cccc1-n1c(C)cc(/C=N/Nc2ccc([N+](=O)[O-])cn2)c1C	?	8.3%	31.7*	?	-0.3%	71.5*
N#CCC(CNc1ncc(C(F)(F)F)cc1Cl)OC(=O)c1cccc(C(F)(F)F)c1 (stereo not given)	?	-14.5%	3.3	5.86µM*	-15.2%	17.7
CS(=O)(=O)N1CCc2cc(C(=O)OCC(=O)c3ccccc3)ccc21	·	-6.3%	23.1*	-18.7%	-3.0%	48.6
CSc1ccc(-c2sc(Nc3ccccc3)n[n+]2-c2ccc(F)cc2)cc1	?	3.5%	-0.9	35.5%	-2.8%	7.6
Cc1csc(NS(=O)(=O)c2ccc(Cl)cc2)n1	25.3%	13.7%	3.5	?	1.4%	15.4
CCc1ccc(NC(=S)N2CCC(NC(=O)c3ccccc3)CC2)cc1	-2.6%	0.8%	-2.5	?	1.0%	-8.7
CN1CCN(CC(=O)c2cc(C(C)(C)C)c(O)c(C(C)(C)C)c2)CC1	?	?	-1.2	10.8%	-1.2%	·
O=c1c2ccccc2nc(/C=C/c2ccccc2)n1-c1ccccc1O	9.28µM*	-17.3%	-0.9	?	-8.5%	-4.3
CC(C)C(=O)O/N=C(\N)c1ccc(Oc2ccc(Cl)cc2)c([N+](=O)[O-])c1	8.1%	0.5%	22.7*	4.7%	-2.0%	35.9*
Cc1cn(CCC(=O)Nc2ccccc2N2CCOCC2)c2ccccc12	-5.0%	0.2%	50.2*	?	-0.3%	74.9*
O=C1C=CC(=C(c2ccc(O)cc2)c2ccc(O)cc2)C=C1	7.38µM*	·	·	7.38µM*	-0.6%	·
COc1ccc(Cc2nnc(NC(=O)CS(=O)(=O)c3ccc(C)cc3)s2)cc1OC	-27.2%	-5.9%	-3.7	-17.6%	2.1%	-3.9
Cc1cccc(-n2nc3c(c2NC(=O)C(C)C)CSC3)c1	29.4%	14.5%	-1.9	26.6%	-4.0%	-3.0
CCOc1ccccc1NC(=O)c1cc(CC(C)C)oc1C	10.4µM*	-15.8%	1.6	-9.6%	-16.5%	8.8
COc1ccc2cc(C(=O)C3CCCN(Cc4ccccn4)C3)ccc2c1 (stereo not given)	9.28µM*	0.9%	11.2	-21.3%	-0.9%	-1.1
Cc1cc(C(=O)NNC(=O)C(CCC(N)=O)NS(=O)(=O)c2ccc(Cl)cc2)c(C)o1 (stereo not given)	·	·	·	·	3.9%	·
C=CCn1c(SCc2nc3ccccc3[nH]2)nnc1-c1ccccn1	-8.0%	-1.2%	27.2*	10.4µM*	-10.4%	7.6
Cc1nc2ccccc2cc1C[N+]12CN3CN(CN(C3)C1)C2	·	-5.6%	·	·	·	·
SMILES	Pf growth 48h	NS1 inh	Cycloheximide cs	Pf growth 96h	SARS PLpro yeast	Shiga inhibitor
CC(C)(C)c1cc(CN2CCN(CCO)CC2)cc(C(C)(C)C)c1O	3.8%	-7.7%	-5.3	?	-32.4%	-5.0
O=C(Nc1nccs1)c1ccccn1	85.1%	·	66.7*	?	2.5%	96.9*
Cc1occc1C(=O)NCCCCc1ccccc1	·	-91.7%	23.4*	?	-23.4%	54.8*
Cc1cccc(C(=O)OCC(=O)c2ccc(CC(=O)N3CCOCC3)s2)c1C	-18.3%	·	·	-25.5%	2.3%	·
COc1ccc(C2=NN(CN3C(=O)C(=O)c4ccccc43)C(c3ccc(OC)cc3)C2)cc1 (stereo not given)	?	8.7%	75.8*	?	-21.6%	131.2*
OCCN(Cc1ccccc1)Cc1nc(CC2CC2)no1	4.4%	-6.5%	-0.3	1.65µM*	-0.8%	15.3
O=C(C1CC(c2ccccc2O)=NO1)N1CCC2(CC1)OCCO2 (stereo not given)	·	-3.8%	24.9*	214.0%	5.0%	54.5
CC(=O)c1ccc(NC(=O)COC(=O)c2ccccc2N=Nc2ccc(N(C)C)cc2)cc1	?	8.5%	49.5*	?	3.2%	99.2*
CCOc1ccc(N(Cc2ccc(OC)c(OC)c2)C(=O)c2ccco2)cc1	11.7µM*	-0.4%	8.9	15.0%	19.7%	49.3
O=Nc1[nH]c(=O)c(/C=C(\O)c2ccccc2)nc1NO	142.2%	3.9%	58.8*	144.7%	0.4%	61.6*
CC(=O)/C(C=Nc1noc(C)c1Br)=C(\C)O	1.5%	-2.2%	-1.0	1.7%	0.1%	-14.5
Cc1cccc2c(C(=O)Nc3ccc(Br)cc3)cc(-c3ccccn3)nc12	13.8%	0.5%	15.2	?	-0.3%	-8.0
CCOC(=O)N1CCN(C(=O)c2ccc(OC(C)=O)cc2)CC1	-2.0%	·	11.9	?	1.1%	-14.5
COc1ccc(CCNC(=O)C2CCN(C(=O)c3ccc(C(C)(C)C)cc3)CC2)cc1	?	-2.7%	5.2	-1.0%	2.6%	15.7
Cc1ccc(C(C)C)c(OCC(=O)N2CCN(Cc3nc4cc([N+](=O)[O-])ccc4n3C)CC2)c1	-7.3%	-43.7%	-2.3	11.7µM*	-62.8%	-0.7
CC(=O)[C@@]1(O)C(C)CC2C3C=C(C)C4=Cc5c(cnn5-c5ccccc5)C[C@]4(C)C3C(O)C[C@@]21C (stereo not given in full)	5.22µM*	?	0.5	10.4µM*	-0.6%	-15.1
O=C(CSc1ccc(Cl)cc1)NNC(=O)c1ccncc1	12.3%	·	·	15.7%	-0.8%	·
COC(=O)C1=C(c2ccc(OCc3ccccc3)cc2)C[C@@H]2CC[C@H]1N2C(=O)NCCCc1ccccc1	?	·	·	?	-4.8%	·
COc1cc2oc(=O)cc(-c3ccc(-c4ccc(O)cc4)cc3)c2c(OC)c1OC	·	·	6.0	·	?	i
